Assay outcomes deposited in PubChem by several laboratories.
CYP2C19 activ – activators of human cytochrome P450 2C19. activation factor at 5 µM. recombinant CYP2C19, luciferin-H EGE luminescence; hits give high values; 0 = fully inhibited enzyme, 1 = untreated enzyme. 96,000 tested, under 10 active. P33261. AID 1025;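 active = activation factor of at least 2 at 5 µM in the primary screen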;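 note: 0 = wells with 2.5 mM tranylcypromine and 1 = vehicle-only wells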
CYP2C9 inhib – human CYP2C9 inhibition | P11712 | hit rate 20% among 96,000 | CYP2C9 Supersomes, luciferin-H conversion, luminescence | AID 777 | inhibition, % at 5 µM;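 active = blocking of liver enzyme CYP2C9 beyond about 50% at 5 µM, limit read from the data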
D1 mod – D1 dopamine receptor (human) allosteric modulation. P21728. HEK293 D1, CRE-luciferase, dopamine EC30 potentiation; actives deviate in either direction. B-score at 10 µM. hit rate 5.9% among 58,000;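 active = luminescence count or its row- and column-corrected plate score outside the 99.7% band of the plate's sample wells, on either side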
CYP2C19 inh – inhibitors of human CYP2C19 | P33261 | CYP2C19 Supersomes, luciferin-H EGE luminescence, 30 min | inhibition, % at 5 µM | hit rate 21% among 96,000 | AID 778;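 active = CYP2C19 inhibition above a set limit at 5 µM in the primary screen, cut at about 50% in these data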;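 note: plate controls were negative control wells for no effect and 2.5 mM tranylcypromine positive control for full effect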
DAT uptake mod – changed human dopamine transporter uptake under cocaine IC80. LLC-PK1 hDAT cells, [14C]-dopamine uptake with cocaine IC80; actives deviate in either direction. B-score at 10 µM. hit rate 1.3% among 110,000. AID 449768;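 active = Z score or B-score, a plate-position-corrected score, falls beyond the plate's 99.7% confidence bounds, in either direction; inactive = both scores lie inside the 99.7% bounds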;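 note: scored against the spread of the other compound wells on the same plate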
CYP2C9 activ – CYP2C9 (human) activation. P11712. recombinant CYP2C9, luciferin-H conversion, luminescence; hits give high values; factor 1 = untreated enzyme, 0 = blocked. activation factor at 5 µM. hit rate 1.4% among 96,000;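 active = activation factor of 2 or more for CYP2C9 at a 5 µM dose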;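 note: 0 = sulfaphenazole-blocked wells and 1 = vehicle-only wells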
* marks the source's active call; other numbers are inactive results. Shown are actives, neighbours in structure and some others; about 28% of the full set was active somewhere.

What do the screens show for `O=C(CSc1nnc(-c2cccs2)n1-c1ccccc1)NCc1ccc2c(c1)OCO2`?
CYP2C19 activ: 0.3; CYP2C9 inhib: 92*; D1 mod: 0.47; CYP2C19 inh: 68*; DAT uptake mod: -0.13; CYP2C9 activ: 0.1

Results for CCn1c(CCNC(=O)c2ccc(F)cc2)nc2ccccc21 ?
CYP2C19 activ: 0.1; CYP2C9 inhib: -230; CYP2C19 inh: 95*; DAT uptake mod: 0.027; CYP2C9 activ: 3.3*

Results for O=C1CC(N2CCSCC2)C(=O)N1CCc1ccccc1 (configuration not stated) ?
CYP2C19 activ: 0.8; CYP2C9 inhib: -9; D1 mod: -0.72; CYP2C19 inh: 16; DAT uptake mod: -1.3; CYP2C9 activ: 1.1

How did O=C(Cc1ccc(S(=O)(=O)N2CCCC2)s1)Nc1nc2c(s1)CCCC2 do in these assays?
CYP2C19 activ: 0.8; CYP2C9 inhib: 30; D1 mod: 1.6; CYP2C19 inh: 23; DAT uptake mod: 2.8; CYP2C9 activ: 0.7

How did CN1CCC(OC(=O)COc2ccc(C(C)(C)C)cc2)CC1 do in these assays?
CYP2C19 activ: 0.9; CYP2C9 inhib: 4; D1 mod: -0.023; CYP2C19 inh: 6; CYP2C9 activ: 1

How did O=C(O)c1ccc(COc2cccc(CO)c2)cc1 do in these assays?
CYP2C19 activ: 0.1; CYP2C9 inhib: 31; D1 mod: -0.1; CYP2C19 inh: 86*; DAT uptake mod: -0.38; CYP2C9 activ: 0.7

Results for COc1ccc(OCCSc2ncccn2)cc1 ?
CYP2C19 activ: 0.1; CYP2C9 inhib: 37; D1 mod: -1.4; CYP2C19 inh: 87*; DAT uptake mod: 0.47; CYP2C9 activ: 0.6

How did C=CCOC(=O)c1ccc(-n2cncn2)nc1 do in these assays?
CYP2C19 activ: 0.2; CYP2C9 inhib: 31; CYP2C19 inh: 80*; DAT uptake mod: -0.18; CYP2C9 activ: 0.7

What do the screens show for `Cc1ccc(NC(=O)OCc2cn(-c3ccc(Cl)cc3)nn2)cc1`?
CYP2C19 activ: 0.8; CYP2C9 inhib: 44; CYP2C19 inh: 24; CYP2C9 activ: 0.6

How did COc1ccc(OC)c(NS(=O)(=O)c2ccc(NC(=O)C3COc4ccccc4O3)cc2)c1 (configuration not stated) do in these assays?
CYP2C19 activ: 0.4; CYP2C9 inhib: 11; D1 mod: 0.42; CYP2C19 inh: 57*; DAT uptake mod: 0.012; CYP2C9 activ: 0.9

Results for Cc1sc2nc(C3CC3)nc(SCC(=O)N3c4ccccc4CC3C)c2c1C (configuration not stated) ?
CYP2C19 activ: 0.3; CYP2C9 inhib: 99*; CYP2C19 inh: 65*; DAT uptake mod: -0.021; CYP2C9 activ: 0

How did CCC(=O)NCCc1nc2cc(NC(=O)c3ccc(OC)cc3)ccc2n1C do in these assays?
CYP2C19 activ: 0.8; CYP2C9 inhib: 33; CYP2C19 inh: 18; DAT uptake mod: -0.26; CYP2C9 activ: 0.7

What do the screens show for `O=C(COc1ccc(Cl)cc1)NNC(=O)C(=O)N1CCCCC1`?
CYP2C19 activ: 0.9; CYP2C9 inhib: 0; CYP2C19 inh: 8; DAT uptake mod: -2.2; CYP2C9 activ: 1

How did CC(=Nc1ccc(C)c(C)c1)C1=C(O)CSC1=O do in these assays?
CYP2C19 activ: 0.3; CYP2C9 inhib: 50; D1 mod: 3.4; CYP2C19 inh: 65*; DAT uptake mod: -0.3; CYP2C9 activ: 0.5

How did COc1cc(CNc2ccccc2SC)ccc1O do in these assays?
CYP2C19 activ: 0.1; CYP2C9 inhib: 34; D1 mod: 0.89; CYP2C19 inh: 87*; DAT uptake mod: 1.7; CYP2C9 activ: 0.7

How did CCc1ccc(NC(=O)CS(=O)CC(=O)NCC2OCCc3ccccc32)cc1 (configuration not stated) do in these assays?
CYP2C19 activ: 0.5; CYP2C9 inhib: 74*; D1 mod: 0.64; CYP2C19 inh: 46; DAT uptake mod: 1.1; CYP2C9 activ: 0.3

How did O=S(=O)(NC1=NCCC1)c1ccc(F)cc1 do in these assays?
CYP2C19 activ: 0.9; CYP2C9 inhib: 14; CYP2C19 inh: 9; DAT uptake mod: -0.92; CYP2C9 activ: 0.9
